High-throughput results deposited in PubChem by several laboratories.
CYP2C19 activ: increases human CYP2C19 enzyme activity; P33261; recombinant CYP2C19, luciferin-H EGE luminescence; hits give high values; 0 = fully inhibited enzyme, 1 = untreated enzyme; activation factor at 5 µM; 96,000 tested, under 10 active;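 active = activation factor of at least 2 at 5 µM in the primary screen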
CYP2C19 inhib: human CYP2C19 inhibition; actives 21% (n = 96,000); CYP2C19 Supersomes, luciferin-H EGE luminescence, 30 min; inhibition, % at 5 µM; AID 778; P33261;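 active = CYP2C19 inhibition above a set limit at 5 µM in the primary screen, cut at about 50% in these data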
hDAT+cocaine: modulates human dopamine transporter uptake under cocaine; LLC-PK1 hDAT cells, [14C]-dopamine uptake with cocaine IC80; actives deviate in either direction; B-score at 10 µM; actives 1.3% (n = 110,000);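 active = Z score or B-score, a plate-position-corrected score, falls beyond the plate's 99.7% confidence bounds, in either direction; inactive = both scores lie inside the 99.7% bounds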
CYP2C9 activ: activators of human CYP2C9. activation factor at 5 µM. AID 1024. recombinant CYP2C9, luciferin-H conversion, luminescence; hits give high values; factor 1 = untreated enzyme, 0 = blocked. actives 1.4% (n = 96,000). P11712;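 active = activation factor of 2 or more for CYP2C9 at a 5 µM dose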
Target sequence (P11712 whole entry, looked up): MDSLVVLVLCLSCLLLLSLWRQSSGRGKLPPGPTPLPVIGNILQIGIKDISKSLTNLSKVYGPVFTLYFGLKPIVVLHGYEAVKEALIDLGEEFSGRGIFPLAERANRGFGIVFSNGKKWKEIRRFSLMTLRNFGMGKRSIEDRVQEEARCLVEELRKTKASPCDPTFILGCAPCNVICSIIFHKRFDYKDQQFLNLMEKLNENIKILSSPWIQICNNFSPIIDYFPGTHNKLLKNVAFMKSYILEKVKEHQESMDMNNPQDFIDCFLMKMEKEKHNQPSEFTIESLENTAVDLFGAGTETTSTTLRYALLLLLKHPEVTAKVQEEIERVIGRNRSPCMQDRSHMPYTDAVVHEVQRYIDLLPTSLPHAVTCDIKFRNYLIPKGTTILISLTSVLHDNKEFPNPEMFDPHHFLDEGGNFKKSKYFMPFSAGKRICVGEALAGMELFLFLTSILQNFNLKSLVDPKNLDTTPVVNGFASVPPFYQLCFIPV
CYP2C9 inhib: blocks human cytochrome P450 2C9; inhibition, % at 5 µM; actives 20% (n = 96,000); CYP2C9 Supersomes, luciferin-H conversion, luminescence; P11712;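 active = blocking of liver enzyme CYP2C9 beyond about 50% at 5 µM, limit read from the data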
D1 allo mod: D1 dopamine receptor (human) allosteric modulation; P21728; HEK293 D1, CRE-luciferase, dopamine EC30 potentiation; actives deviate in either direction; B-score at 10 µM; actives 5.9% (n = 58,000);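 active = luminescence count or its row- and column-corrected plate score outside the 99.7% band of the plate's sample wells, on either side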
Large screens that a line does not name were inactive. The list is not random: actives were taken first. Their share in the collection is about 28%.

O=S(=O)(c1ccc(OCC(O)CN2CCc3ccccc3C2)cc1)N1CCOCC1 (configuration not stated)	none
CCOC(=O)c1cc2c(ccn2C)n1CC(=O)N1CCN(c2ccccc2)CC1	none
Cc1c(N)cccc1-c1nc2ccccc2[nH]1	none (no result: CYP2C19 activ, CYP2C19 inhib, CYP2C9 activ, CYP2C9 inhib, D1 allo mod)
O=C(CCSc1nnc(-c2ccco2)o1)Nc1ccccc1	CYP2C19 inhib 78.7
CCOC(=O)c1nnn(-c2ccccc2)c1C	none (no result: CYP2C19 activ, CYP2C19 inhib, CYP2C9 activ, CYP2C9 inhib, D1 allo mod)
O=C(Cc1ccc(Cl)cc1)NCCCn1ccnc1	CYP2C19 inhib 98.1, CYP2C9 inhib 87.9 (no result: D1 allo mod)
COc1cccc(C(=O)CN(C(=O)c2ccc(Cl)c(Cl)c2)N2C(=O)c3ccccc3C2=O)c1	none (no result: D1 allo mod)
Cc1ccc(CNC(=O)C2CCN(S(=O)(=O)c3cnc[nH]3)CC2)cc1	CYP2C9 inhib 90 (no result: D1 allo mod)
CCOC(=O)/C(=N\Nc1ccc(Cl)cc1)c1csc(Nc2ccccc2)n1	CYP2C9 inhib 87.1 (no result: D1 allo mod)
CCOc1cccc(C(=O)Nc2ccccc2N2CCN(C(=O)C(C)C)CC2)c1	CYP2C19 inhib 77, hDAT+cocaine -9.1, CYP2C9 inhib 94
Clc1ccc(Cn2nnc(-c3ccc(CN4CCOCC4)cc3)n2)cc1	none
CCOC(=O)NC1(C(F)(F)F)C(=O)N(Cc2ccccc2)C2=C1C(=O)CC(C)(C)C2 (configuration not stated)	CYP2C19 inhib 71.0 (no result: D1 allo mod)
COC(=O)c1nnn(CC(=O)Nc2cccc(OC)c2)c1C(=O)OC	CYP2C9 inhib 63.0
CCC(C)N(CCNC(=O)CC1Oc2ccc(C)cc2NC1=O)C1CCCCC1 (configuration not stated)	none
CCOC(=O)CNC(=O)CSc1nnc(-c2ccco2)n1Cc1ccco1	none
COc1ccccc1C(=O)Nc1cccc(-c2cn3ccsc3n2)c1	none
CCn1c2ccccc2c2cc(NC(=O)CSc3nnc(-c4cccc(OC)c4)n3N)ccc21	none (no result: D1 allo mod)
CCOc1ccccc1Nc1nc(N2CCCC2)nc(N2CCOCC2)n1	none (no result: CYP2C19 activ, CYP2C19 inhib, CYP2C9 activ, CYP2C9 inhib, D1 allo mod)
O=C(NCc1cccs1)c1csc2ccccc12	CYP2C19 inhib 85
Cc1ccc(S(=O)(=O)N[C@@H](Cc2ccccc2)C(=O)CCl)cc1	none (no result: CYP2C19 activ, CYP2C19 inhib, CYP2C9 activ, CYP2C9 inhib, D1 allo mod)
COc1ccc(N2C(=O)NC3CC2(C)Oc2ccccc23)cc1OC (configuration not stated)	none
CCn1c(SCC(=O)Nc2ccc(N(C)C)cc2)nnc1-c1cccc(C)c1	CYP2C19 inhib 73, CYP2C9 inhib 86
CC(=O)Nc1ccccc1-c1nc2ccc(C(=O)N3CCN(c4cccc(C)c4)C(C)C3)cc2[nH]c1=O (configuration not stated)	CYP2C19 inhib 69.6, CYP2C9 inhib 86.7 (no result: D1 allo mod)
Cc1cc(NS(=O)(=O)N(C)C)ccc1C(C)C	CYP2C19 inhib 90, CYP2C9 inhib 77 (no result: D1 allo mod)
O=C(c1ccc2c(c1)OCO2)[C@@H]1[C@@H]2C(=O)N(C3CCCCC3)C(=O)[C@@H]2C2c3ccccc3C=CN21 (some centres not stated)	CYP2C19 inhib 58, CYP2C9 inhib 76
O=C(CCc1nc(-c2ccccc2F)no1)NCCN1CCN(Cc2ccccc2)CC1	none
Clc1ccc(Nc2nc(C3CC3)cs2)cc1	none (no result: hDAT+cocaine, D1 allo mod)
Cc1cc(-c2ccccc2)nc(N(C)NC(=O)c2cccc(C(F)(F)F)c2)c1S(C)(=O)=O	none (no result: D1 allo mod)
Cc1nc2nc(NCc3cccs3)nn2c(C)c1Cl	none (no result: D1 allo mod)
Cc1ccc(Sc2cnn(-c3ccccc3)c(=O)c2Cl)cc1	none (no result: D1 allo mod)
O=C(NCC(c1cccs1)N1CCOCC1)c1cc2ccccc2o1 (configuration not stated)	CYP2C19 inhib 75, CYP2C9 inhib 74
CSCC[C@H](NC(=O)OC(C)(C)C)c1nnc(SCc2ccc(F)cc2)o1	CYP2C19 inhib 88, CYP2C9 inhib 78
O=C1CCC(=O)N1c1nc2n(n1)C(c1ccccc1)C=C(c1ccc(Br)cc1)N2 (configuration not stated)	CYP2C9 inhib 60.8 (no result: D1 allo mod)
Cc1scc(C(=O)NCc2ccco2)c1-c1ccccc1	CYP2C19 inhib 60.7
Cn1c(CSCc2ccccc2Cl)nnc1SCC(=O)Nc1nccs1	CYP2C9 inhib 61
C/C=C/COC(=O)c1[nH]c2c(c1C)C(=O)CC(c1ccco1)C2 (configuration not stated)	none
Cc1c(Cl)c([N+](=O)[O-])nn1Cc1ccc(C(=O)N/N=C\c2cccc(Br)c2)o1	CYP2C19 inhib 67.7, CYP2C9 inhib 64.4 (no result: D1 allo mod)
O=C(Oc1ccc(Cl)c2cccnc12)N1CCOCC1	none
COc1ccc(S(=O)(=O)Nc2cc(C(=O)NC3CCCCCC3)ccc2N2CCOCC2)cc1	CYP2C9 inhib 52
O=C(NCCc1c[nH]c2ccccc12)C(=O)Nc1ccccc1	none (no result: CYP2C19 activ, CYP2C19 inhib, CYP2C9 activ, CYP2C9 inhib, D1 allo mod)
CCn1c(SCC(=O)OC(C)C)nnc1-c1cccc(Cl)c1	CYP2C19 inhib 54.8
C=CCNS(=O)(=O)c1ccc(OCC(=O)OC)cc1	CYP2C19 inhib 70, CYP2C9 inhib 71
CCC(=O)OCCNc1cc(Sc2nc3ccccc3s2)c2nonc2c1[N+](=O)[O-]	CYP2C9 inhib 54 (no result: D1 allo mod)
COc1ccccc1-c1cc(C(=O)NCCN2CCOCC2)no1	CYP2C9 activ 2.2
CCOC(=O)c1sc(NC(=O)CSc2nnc(-c3ccco3)n2CC)c(C(=O)OCC)c1C	CYP2C9 inhib 96.3
Cc1cc(Cl)ccc1OCc1n[nH]c(=S)n1C1CCCCC1	CYP2C19 inhib 81, CYP2C9 inhib 96 (no result: D1 allo mod)
CCN(CC)C(=O)CN1C(=O)COCC1=O	none (no result: D1 allo mod)
Cc1noc(C)c1CSCC(=O)N1CCN(c2ccc(F)cc2)CC1	CYP2C19 inhib 63
O=C(CN(c1ccccc1F)S(=O)(=O)c1ccccc1)NC1CCCCCC1	CYP2C9 inhib 52.0 (no result: D1 allo mod)
C=CCn1c(-c2cccc3ccccc23)n[nH]c1=S	CYP2C19 inhib 92, CYP2C9 inhib 52 (no result: D1 allo mod)
O=S1(=O)C=C(Sc2nc3ccccc3s2)c2ccccc21	D1 allo mod -3.7
O=C(Nc1ccc2c(c1)OCO2)c1cccc(F)c1	none
O=C(/C=C/c1c(Cl)cccc1Cl)Nc1ccncc1	CYP2C19 inhib 93.7, CYP2C9 inhib 93.1 (no result: D1 allo mod)
N#Cc1c(N)n(CCc2ccc(F)cc2)c2nc3ccccc3nc12	CYP2C19 inhib 99, CYP2C9 inhib 80 (no result: D1 allo mod)
O=C1[C@H]2[C@H](C=CC[C@H]2C(=O)N2CCN(c3ccccc3)CC2)CCN1Cc1ccc(Cl)c(Cl)c1	none (no result: CYP2C19 activ, CYP2C19 inhib, CYP2C9 activ, CYP2C9 inhib, D1 allo mod)
CCC(=O)Nc1ccc(Oc2ccc3c(c2)C(=O)N(c2ccc(O)cc2)C3=O)cc1	CYP2C19 inhib 76.9 (no result: hDAT+cocaine, D1 allo mod)
Cc1cc(C)c2ccc(C(=O)O)nc2c1O	none (no result: D1 allo mod)
